# Paper PMC7862700, “An all-to-all approach to the identification of sequence-specific readers for epigenetic DNA modifications on cytosine”
# Tests used:
# Assay in all cases: DAPPL (digital affinity profiling via proximity ligation, sequencing); 10 mM Tris-HCl pH 7.5, 50 mM NaCl, 1 mM DTT, 4% glycerol, room temperature, 30 min; GST-TFs on glutathione beads, 16-mer random dsDNA library, 0.1% formaldehyde crosslink after washing; high values mean tight binding
# [1] = biological target: T1, FEV (Homo sapiens, UniProt Q99581 1-238); settings: protein: recombinant; tags: N-terminal GST; dsDNA, one strand shown
# T1 sequence: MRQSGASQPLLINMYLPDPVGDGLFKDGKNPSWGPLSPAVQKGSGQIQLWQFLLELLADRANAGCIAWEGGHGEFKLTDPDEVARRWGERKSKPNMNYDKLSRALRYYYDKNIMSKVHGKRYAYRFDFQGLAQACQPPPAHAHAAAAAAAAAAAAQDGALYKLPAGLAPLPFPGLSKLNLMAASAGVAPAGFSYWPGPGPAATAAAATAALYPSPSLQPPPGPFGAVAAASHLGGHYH
# In short: (§1)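 Beads coated with glutathione captured GST-fused human transcription factors that had been expressed in yeast, and the factors were then given DNA barcodes and pooled with a tag-only sample. The pools were incubated with 200 nmole of a random double-stranded 16-mer DNA library in Tris/NaCl/DTT/glycerol buffer for 30 min at room temperature, washed, crosslinked with 0.1% formaldehyde and proximity-ligated with BsaI/T4 ligase at 37 °C for 1 h. PCR amplification and Illumina NextSeq500 sequencing came last. Binding signal is each hexamer's read frequency for a factor divided by its frequency for the tag-only sample.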
# [2] = biological target: ETV5 (Homo sapiens, UniProt P41161 1-510); settings: protein: recombinant; tags: N-terminal GST; dsDNA, one strand shown
# In short: as §1
# [3] = biological target: HSF1 (Homo sapiens, UniProt Q00613 1-529); settings: protein: recombinant; tags: N-terminal GST; chain copies: 3; dsDNA, one strand shown
# In short: as §1
# [4] = biological target: T2, SPIC (Homo sapiens, UniProt Q8N5J4 1-248); settings: protein: recombinant; tags: N-terminal GST; dsDNA, one strand shown
# T2 sequence: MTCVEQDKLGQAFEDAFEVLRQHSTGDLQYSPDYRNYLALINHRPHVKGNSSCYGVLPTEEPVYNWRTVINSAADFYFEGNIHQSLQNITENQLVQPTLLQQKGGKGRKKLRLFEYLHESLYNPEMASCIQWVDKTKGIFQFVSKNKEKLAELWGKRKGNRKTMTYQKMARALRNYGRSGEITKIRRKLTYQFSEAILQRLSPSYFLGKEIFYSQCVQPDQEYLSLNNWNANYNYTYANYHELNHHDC
# In short: as §1
# [5] = biological target: ELF4 (Homo sapiens, UniProt Q99607 1-663); settings: protein: recombinant; tags: N-terminal GST; dsDNA, one strand shown
# In short: as §1
# [6] = biological target: T3, ELK4 (Homo sapiens, UniProt P28324-2 1-405); settings: protein: recombinant; tags: N-terminal GST; dsDNA, one strand shown
# T3 sequence: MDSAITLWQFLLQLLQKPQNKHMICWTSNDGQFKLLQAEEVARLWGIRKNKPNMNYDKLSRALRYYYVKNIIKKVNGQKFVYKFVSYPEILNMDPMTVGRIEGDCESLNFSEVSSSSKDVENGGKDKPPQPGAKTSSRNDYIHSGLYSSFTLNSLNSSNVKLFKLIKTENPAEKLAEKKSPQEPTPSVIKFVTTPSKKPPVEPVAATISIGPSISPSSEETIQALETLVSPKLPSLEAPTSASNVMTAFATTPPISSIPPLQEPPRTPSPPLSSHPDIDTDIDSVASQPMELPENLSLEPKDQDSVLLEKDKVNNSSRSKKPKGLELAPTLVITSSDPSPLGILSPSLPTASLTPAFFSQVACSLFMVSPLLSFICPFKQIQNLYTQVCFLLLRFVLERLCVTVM
# In short: as §1
# [7] = biological target: T4, ETV2 (Homo sapiens, UniProt O00321 1-342); settings: protein: recombinant; tags: N-terminal GST; dsDNA, one strand shown
# T4 sequence: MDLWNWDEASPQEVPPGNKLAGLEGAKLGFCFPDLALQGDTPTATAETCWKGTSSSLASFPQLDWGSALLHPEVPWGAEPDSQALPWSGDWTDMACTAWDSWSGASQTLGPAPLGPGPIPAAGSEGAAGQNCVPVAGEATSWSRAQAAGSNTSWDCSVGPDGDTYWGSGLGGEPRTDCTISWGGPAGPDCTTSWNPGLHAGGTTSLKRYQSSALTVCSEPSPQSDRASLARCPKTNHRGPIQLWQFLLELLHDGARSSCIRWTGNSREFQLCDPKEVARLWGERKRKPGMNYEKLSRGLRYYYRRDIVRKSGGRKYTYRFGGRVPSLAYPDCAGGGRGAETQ
# In short: as §1
# [8] = biological target: T5, ELF3 (Homo sapiens, UniProt P78545 1-371); settings: protein: recombinant; tags: N-terminal GST; dsDNA, one strand shown
# T5 sequence: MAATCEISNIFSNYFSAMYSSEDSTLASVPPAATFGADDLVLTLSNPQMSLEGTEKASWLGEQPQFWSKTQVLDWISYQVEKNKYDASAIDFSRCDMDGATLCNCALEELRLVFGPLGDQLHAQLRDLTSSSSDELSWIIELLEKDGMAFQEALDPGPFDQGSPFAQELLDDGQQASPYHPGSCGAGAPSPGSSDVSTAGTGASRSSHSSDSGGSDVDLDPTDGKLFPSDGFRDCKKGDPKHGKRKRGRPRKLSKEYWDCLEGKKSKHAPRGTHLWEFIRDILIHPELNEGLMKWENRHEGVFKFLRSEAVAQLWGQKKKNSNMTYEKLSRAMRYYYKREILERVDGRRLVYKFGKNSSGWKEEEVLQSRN
# In short: as §1
# [9] = biological target: CRX (Homo sapiens, UniProt O43186 1-299); settings: protein: recombinant; tags: N-terminal GST; dsDNA, one strand shown
# In short: as §1
# [10] = biological target: ETV1 (Homo sapiens, UniProt P50549 1-477); settings: protein: recombinant; tags: N-terminal GST; dsDNA, one strand shown
# In short: as §1
# [11] = biological target: T6, ERF (Homo sapiens, UniProt P50548 1-548); settings: protein: recombinant; tags: N-terminal GST; dsDNA, one strand shown
# T6 sequence: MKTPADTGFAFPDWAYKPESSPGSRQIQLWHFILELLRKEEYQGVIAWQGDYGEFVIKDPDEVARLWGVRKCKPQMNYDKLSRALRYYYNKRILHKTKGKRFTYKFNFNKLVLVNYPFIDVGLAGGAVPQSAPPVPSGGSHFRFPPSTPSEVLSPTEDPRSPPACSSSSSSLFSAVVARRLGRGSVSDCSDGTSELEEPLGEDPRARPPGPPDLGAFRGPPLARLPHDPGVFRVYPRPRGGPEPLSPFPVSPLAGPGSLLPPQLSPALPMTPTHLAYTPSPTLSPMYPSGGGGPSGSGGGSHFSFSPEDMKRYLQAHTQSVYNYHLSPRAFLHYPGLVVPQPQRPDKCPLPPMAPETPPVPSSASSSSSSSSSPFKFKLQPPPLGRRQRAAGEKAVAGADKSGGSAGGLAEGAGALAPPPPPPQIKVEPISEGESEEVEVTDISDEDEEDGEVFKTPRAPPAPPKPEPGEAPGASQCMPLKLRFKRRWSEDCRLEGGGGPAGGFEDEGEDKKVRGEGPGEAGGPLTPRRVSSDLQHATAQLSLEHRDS
# In short: as §1
# [12] = biological target: T7, ETV3L (Homo sapiens, UniProt Q6ZN32 1-361); settings: protein: recombinant; tags: N-terminal GST; dsDNA, one strand shown
# T7 sequence: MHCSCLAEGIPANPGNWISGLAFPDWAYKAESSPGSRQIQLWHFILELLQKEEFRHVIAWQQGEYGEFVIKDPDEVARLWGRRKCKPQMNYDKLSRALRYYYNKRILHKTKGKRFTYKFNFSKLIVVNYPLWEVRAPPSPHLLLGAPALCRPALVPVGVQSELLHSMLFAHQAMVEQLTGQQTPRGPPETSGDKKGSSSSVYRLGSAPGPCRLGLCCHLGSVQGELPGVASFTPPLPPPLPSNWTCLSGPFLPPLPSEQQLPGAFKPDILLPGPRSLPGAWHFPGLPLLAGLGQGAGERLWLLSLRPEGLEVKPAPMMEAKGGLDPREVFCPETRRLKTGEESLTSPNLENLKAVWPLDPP
# In short: as §1
# [13] = biological target: T8, ETS2 (Homo sapiens, UniProt P15036 1-469); settings: protein: recombinant; tags: N-terminal GST; dsDNA, one strand shown
# T8 sequence: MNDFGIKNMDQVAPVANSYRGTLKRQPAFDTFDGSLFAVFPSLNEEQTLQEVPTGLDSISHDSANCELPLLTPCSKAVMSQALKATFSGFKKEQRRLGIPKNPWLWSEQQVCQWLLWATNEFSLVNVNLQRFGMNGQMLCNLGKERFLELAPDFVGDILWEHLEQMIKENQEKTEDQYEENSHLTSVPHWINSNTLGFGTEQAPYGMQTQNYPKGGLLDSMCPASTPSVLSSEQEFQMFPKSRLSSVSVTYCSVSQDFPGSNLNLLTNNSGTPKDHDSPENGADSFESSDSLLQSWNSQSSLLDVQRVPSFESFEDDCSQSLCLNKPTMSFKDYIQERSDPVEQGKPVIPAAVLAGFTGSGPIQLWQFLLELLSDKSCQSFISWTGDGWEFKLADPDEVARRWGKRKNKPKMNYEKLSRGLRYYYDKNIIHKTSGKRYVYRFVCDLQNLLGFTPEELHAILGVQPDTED
# In short: as §1
# [14] = biological target: T9, SPDEF (Homo sapiens, UniProt O95238 1-335); settings: protein: recombinant; tags: N-terminal GST; dsDNA, one strand shown
# T9 sequence: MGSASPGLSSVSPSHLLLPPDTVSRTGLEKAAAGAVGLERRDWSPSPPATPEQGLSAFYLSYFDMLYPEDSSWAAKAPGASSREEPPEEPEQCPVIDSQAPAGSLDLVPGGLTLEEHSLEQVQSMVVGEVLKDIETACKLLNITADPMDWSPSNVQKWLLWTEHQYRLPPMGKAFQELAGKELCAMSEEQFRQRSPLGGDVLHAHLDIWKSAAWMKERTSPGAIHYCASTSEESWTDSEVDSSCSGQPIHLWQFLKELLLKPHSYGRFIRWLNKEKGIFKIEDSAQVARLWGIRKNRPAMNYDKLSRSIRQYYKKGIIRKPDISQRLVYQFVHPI
# In short: as §1
# [15] = biological target: T10, ETV7 (Homo sapiens, UniProt Q9Y603 1-341); settings: protein: recombinant; tags: N-terminal GST; dsDNA, one strand shown
# T10 sequence: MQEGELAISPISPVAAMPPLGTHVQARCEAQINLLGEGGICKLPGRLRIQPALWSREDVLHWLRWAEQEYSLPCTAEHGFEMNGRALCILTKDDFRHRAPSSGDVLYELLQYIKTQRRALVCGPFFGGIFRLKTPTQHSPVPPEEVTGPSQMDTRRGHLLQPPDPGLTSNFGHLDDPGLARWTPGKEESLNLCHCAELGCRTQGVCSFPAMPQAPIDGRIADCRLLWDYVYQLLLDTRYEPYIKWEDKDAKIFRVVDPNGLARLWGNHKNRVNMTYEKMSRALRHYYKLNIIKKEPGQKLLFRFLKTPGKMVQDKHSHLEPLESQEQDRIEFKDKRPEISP
# In short: as §1
# [16] = biological target: T11, ELF5 (Homo sapiens, UniProt Q9UKW6-2 1-255); settings: protein: recombinant; tags: N-terminal GST; dsDNA, one strand shown
# T11 sequence: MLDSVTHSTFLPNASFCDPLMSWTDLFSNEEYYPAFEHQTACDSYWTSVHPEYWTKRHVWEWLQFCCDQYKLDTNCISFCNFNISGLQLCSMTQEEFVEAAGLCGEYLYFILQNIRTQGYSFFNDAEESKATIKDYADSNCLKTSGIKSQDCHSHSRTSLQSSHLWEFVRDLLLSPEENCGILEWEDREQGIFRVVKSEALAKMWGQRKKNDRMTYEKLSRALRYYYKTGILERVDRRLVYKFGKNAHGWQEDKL
# In short: as §1
# [17] = biological target: T12, ETV3 (Homo sapiens, UniProt P41162-2 1-143); settings: protein: recombinant; tags: N-terminal GST; dsDNA, one strand shown
# T12 sequence: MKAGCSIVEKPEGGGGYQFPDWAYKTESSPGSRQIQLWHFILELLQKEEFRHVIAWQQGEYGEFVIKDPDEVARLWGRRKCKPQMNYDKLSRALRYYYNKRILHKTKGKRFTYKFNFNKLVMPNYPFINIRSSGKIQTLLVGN
# In short: as §1
# [18] = biological target: ETV6 (Homo sapiens, UniProt P41212 1-452); settings: protein: recombinant; tags: N-terminal GST; dsDNA, one strand shown
# In short: as §1
# Sequence of ETV5 (P41161 whole entry): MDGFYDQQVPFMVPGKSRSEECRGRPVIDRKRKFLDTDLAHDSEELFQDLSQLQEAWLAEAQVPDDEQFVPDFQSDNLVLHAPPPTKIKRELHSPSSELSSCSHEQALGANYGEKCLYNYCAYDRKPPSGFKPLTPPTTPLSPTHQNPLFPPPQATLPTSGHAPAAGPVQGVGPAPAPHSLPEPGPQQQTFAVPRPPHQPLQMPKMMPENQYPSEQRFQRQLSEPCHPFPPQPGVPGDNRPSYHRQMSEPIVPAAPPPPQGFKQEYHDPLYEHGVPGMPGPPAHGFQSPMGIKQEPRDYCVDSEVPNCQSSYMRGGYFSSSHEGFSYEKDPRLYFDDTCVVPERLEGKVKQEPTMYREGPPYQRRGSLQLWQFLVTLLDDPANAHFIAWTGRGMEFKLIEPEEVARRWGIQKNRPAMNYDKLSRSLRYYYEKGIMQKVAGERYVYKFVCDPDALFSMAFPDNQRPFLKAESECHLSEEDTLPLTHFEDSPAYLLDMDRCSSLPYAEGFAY
# Sequence of CRX (O43186 whole entry): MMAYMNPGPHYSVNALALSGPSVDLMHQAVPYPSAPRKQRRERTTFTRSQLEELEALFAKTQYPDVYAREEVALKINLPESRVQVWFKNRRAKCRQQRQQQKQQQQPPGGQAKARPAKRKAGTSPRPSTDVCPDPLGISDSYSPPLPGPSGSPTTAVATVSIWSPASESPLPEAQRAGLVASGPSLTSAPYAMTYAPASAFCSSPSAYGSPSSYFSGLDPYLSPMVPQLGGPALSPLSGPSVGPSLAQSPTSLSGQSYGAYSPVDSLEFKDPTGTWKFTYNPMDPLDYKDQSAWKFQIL
# Sequence of ETV6 (P41212 whole entry): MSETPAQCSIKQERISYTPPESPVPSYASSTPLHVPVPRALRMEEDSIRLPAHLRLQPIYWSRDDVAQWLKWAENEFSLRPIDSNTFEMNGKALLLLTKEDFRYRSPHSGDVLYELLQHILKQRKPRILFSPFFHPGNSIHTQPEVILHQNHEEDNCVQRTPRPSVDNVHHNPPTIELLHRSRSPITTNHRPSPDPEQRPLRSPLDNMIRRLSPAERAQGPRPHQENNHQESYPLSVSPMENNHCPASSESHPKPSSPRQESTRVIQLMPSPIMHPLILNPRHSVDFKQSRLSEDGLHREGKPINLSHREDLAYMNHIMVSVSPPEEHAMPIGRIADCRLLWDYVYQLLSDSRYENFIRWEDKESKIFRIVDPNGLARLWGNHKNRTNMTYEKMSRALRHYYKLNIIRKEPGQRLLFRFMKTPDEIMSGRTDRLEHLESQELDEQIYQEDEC
# Sequence of ELF4 (Q99607 whole entry): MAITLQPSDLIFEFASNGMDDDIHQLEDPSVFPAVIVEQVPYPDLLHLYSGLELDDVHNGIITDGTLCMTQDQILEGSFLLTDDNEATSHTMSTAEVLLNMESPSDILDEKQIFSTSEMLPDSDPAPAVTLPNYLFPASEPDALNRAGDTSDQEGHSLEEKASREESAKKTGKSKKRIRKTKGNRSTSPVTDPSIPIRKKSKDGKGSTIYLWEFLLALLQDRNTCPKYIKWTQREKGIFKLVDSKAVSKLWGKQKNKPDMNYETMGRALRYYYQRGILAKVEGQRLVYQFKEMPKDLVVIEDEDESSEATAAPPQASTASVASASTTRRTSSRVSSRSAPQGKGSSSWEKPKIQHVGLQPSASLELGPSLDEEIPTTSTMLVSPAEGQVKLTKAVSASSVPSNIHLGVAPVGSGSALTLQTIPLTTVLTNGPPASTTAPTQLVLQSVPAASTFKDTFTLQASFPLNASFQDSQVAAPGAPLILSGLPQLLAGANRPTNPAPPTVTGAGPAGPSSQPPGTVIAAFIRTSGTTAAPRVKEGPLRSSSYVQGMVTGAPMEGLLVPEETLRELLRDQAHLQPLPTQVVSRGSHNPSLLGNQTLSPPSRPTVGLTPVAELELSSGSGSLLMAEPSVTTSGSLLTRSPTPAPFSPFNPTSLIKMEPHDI
# Sequence of HSF1 (Q00613 whole entry): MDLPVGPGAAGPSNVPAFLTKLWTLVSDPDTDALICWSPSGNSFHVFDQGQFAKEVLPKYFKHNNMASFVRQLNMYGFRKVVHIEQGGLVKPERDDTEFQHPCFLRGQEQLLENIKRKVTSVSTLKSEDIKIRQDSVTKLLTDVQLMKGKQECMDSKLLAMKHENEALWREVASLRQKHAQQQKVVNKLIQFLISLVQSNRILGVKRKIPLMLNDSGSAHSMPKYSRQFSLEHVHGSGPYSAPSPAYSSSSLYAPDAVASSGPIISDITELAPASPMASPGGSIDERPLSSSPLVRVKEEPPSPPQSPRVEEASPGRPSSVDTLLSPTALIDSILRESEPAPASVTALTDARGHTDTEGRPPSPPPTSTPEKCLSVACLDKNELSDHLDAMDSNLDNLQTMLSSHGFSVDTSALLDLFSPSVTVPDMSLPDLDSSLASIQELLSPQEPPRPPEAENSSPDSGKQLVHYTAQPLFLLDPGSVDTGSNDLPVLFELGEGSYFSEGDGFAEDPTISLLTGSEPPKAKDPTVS
# Sequence of ETV1 (P50549 whole entry): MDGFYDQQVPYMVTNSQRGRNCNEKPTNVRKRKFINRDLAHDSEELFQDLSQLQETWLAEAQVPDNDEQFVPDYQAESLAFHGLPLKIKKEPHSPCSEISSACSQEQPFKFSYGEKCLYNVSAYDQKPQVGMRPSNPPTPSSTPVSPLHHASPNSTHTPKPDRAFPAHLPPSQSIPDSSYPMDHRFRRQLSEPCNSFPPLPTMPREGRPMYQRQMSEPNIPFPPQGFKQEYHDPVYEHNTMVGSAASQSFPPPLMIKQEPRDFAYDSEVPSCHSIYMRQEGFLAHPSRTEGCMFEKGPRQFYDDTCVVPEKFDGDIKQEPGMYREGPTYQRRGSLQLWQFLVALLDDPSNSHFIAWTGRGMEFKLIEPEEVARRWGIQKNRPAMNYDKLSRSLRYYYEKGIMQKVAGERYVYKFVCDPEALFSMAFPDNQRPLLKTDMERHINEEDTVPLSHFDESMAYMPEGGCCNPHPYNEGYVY
sequence,measurement,setting,value
AGATTT,binding signal,[1],"1.16 fold enrichment (6-mer frequency, TF over GST control)"
same,binding signal,[2],"1.2 fold enrichment (6-mer frequency, TF over GST control)"
same,binding signal,[3],"1.75 fold enrichment (6-mer frequency, TF over GST control)"
same,binding signal,[4],"1.06 fold enrichment (6-mer frequency, TF over GST control)"
same,binding signal,[5],"1.16 fold enrichment (6-mer frequency, TF over GST control)"
same,binding signal,[6],"1.25 fold enrichment (6-mer frequency, TF over GST control)"
same,binding signal,[7],"1.05 fold enrichment (6-mer frequency, TF over GST control)"
same,binding signal,[8],"1.21 fold enrichment (6-mer frequency, TF over GST control)"
same,binding signal,[9],"1.84 fold enrichment (6-mer frequency, TF over GST control)"
same,binding signal,[10],"1.15 fold enrichment (6-mer frequency, TF over GST control)"
same,binding signal,[11],"1.2 fold enrichment (6-mer frequency, TF over GST control)"
same,binding signal,[12],"1.17 fold enrichment (6-mer frequency, TF over GST control)"
same,binding signal,[13],"1.17 fold enrichment (6-mer frequency, TF over GST control)"
same,binding signal,[14],"1.05 fold enrichment (6-mer frequency, TF over GST control)"
same,binding signal,[15],"1.16 fold enrichment (6-mer frequency, TF over GST control)"
same,binding signal,[16],"1.22 fold enrichment (6-mer frequency, TF over GST control)"
same,binding signal,[17],"1.05 fold enrichment (6-mer frequency, TF over GST control)"
same,binding signal,[18],"1.11 fold enrichment (6-mer frequency, TF over GST control)"
